Laboratory results taken from the emibetuzumab library of Makowski et al. (2022).
The other results are listed elsewhere or left out. No count for the full screen is at hand.

B1: VH:VL chains; a variant is named by its letters at X, in order (parent)
chain 1: QVQLVQSGAEVKKPGASVKVSCKASGYTFTDYXMHWVRQAPGQGLEWMGXVNPNXXXTTYNQKFEGRVTMTTDTSTSTAYMELRSLRSDDTAVYYCARXNXLDXWGQGTTVTVSS
chain 2: DIQMTQSPSSLSASVGDRVTITCSVSSSVSSIYLHWYQQKPGKAPKLLIYSTSNLASGVPSRFSGSGSGTDFTLTISSLQPEDFATYYCQVYSGYPLTFGGGTKVEIK

Variants of: B1
Assay: yeast display scFab, FACS + sequencing
Settings: with MET
How it was run: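 A heavy-chain CDR mutant scFab library on yeast was enriched magnetically with HGFR-Fc-coated Protein A beads for two rounds and then by FACS after labelling with 1 nM HGFR-Fc and anti-Myc in PBSB with 1% milk for 3 h at room temperature, gating the top 50% antigen-positive cells. Antigen binding was judged positive if a sequence turned up in both antigen-positive deep-sequencing samples and negative if it turned up only in the input.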
With STGEDDVY the antigen binding call was “no binding”.
With DEEEGSAA the antigen binding call was “no binding”.
In the case of YRARGAGS, the antigen binding call is reported as “binds”.
In the case of YKARGAWS, the antigen binding call is reported as “binds”.
YRARGAWS was tested, and the antigen binding call was “binds”.
With YEEGTDWY the antigen binding call was “no binding”.
In the case of DREEGDGV, the antigen binding call is reported as “no binding”.
For DEAGTAVA, the antigen binding call was “no binding”.
In the case of VAGRSFGS, the antigen binding call is reported as “no binding”.
VKRGSSGD was tested, and the antigen binding call was “binds”.
For VRGRAAGD, the antigen binding call was “binds”.
VKRRDSGD was tested, and the antigen binding call was “no binding”.
ARRGGSGS was tested, and the antigen binding call was “no binding”.
With VRRGGSGS the antigen binding call was “binds”.
For VRGRDYGD, the antigen binding call was “no binding”.
With VERGGFGS the antigen binding call was “no binding”.
With VRAGDSLS the antigen binding call was “no binding”.
VRTGAVGD was tested, and the antigen binding call was “no binding”.
In the case of VRGRSSGS, the antigen binding call is reported as “binds”.
With AKGTASGD the antigen binding call was “no binding”.
With VEKEGDAD the antigen binding call was “no binding”.
In the case of VKEKGDWV, the antigen binding call is reported as “no binding”.
In the case of DARGGDAA, the antigen binding call is reported as “no binding”.
VAATASWV was tested, and the antigen binding call was “no binding”.
SEARSDGS was tested, and the antigen binding call was “no binding”.
With VTGTGDAD the antigen binding call was “no binding”.
For VRGRSAWS, the antigen binding call was “binds”.
For VRRGGSGD, the antigen binding call was “binds”.
With VRERGDGS the antigen binding call was “no binding”.
In the case of VRERGAGS, the antigen binding call is reported as “binds”.
With VRERGDAS the antigen binding call was “no binding”.
For DRGRDAWS, the antigen binding call was “no binding”.
In the case of VRAGGSGD, the antigen binding call is reported as “binds”.
In the case of VRTEDDWS, the antigen binding call is reported as “no binding”.
For SREAADWA, the antigen binding call was “no binding”.
For SEARSDWA, the antigen binding call was “no binding”.
AARADSGY was tested, and the antigen binding call was “no binding”.
In the case of VAATAAGA, the antigen binding call is reported as “no binding”.
DKTKGDWV was tested, and the antigen binding call was “no binding”.
VRAGDDGS was tested, and the antigen binding call was “no binding”.
ARRGSAVS was tested, and the antigen binding call was “no binding”.
VEGTSSGD was tested, and the antigen binding call was “no binding”.
With VRAGAAGS the antigen binding call was “binds”.
For VRRGSSGD, the antigen binding call was “binds”.
For VRRGSAGD, the antigen binding call was “binds”.
VRAGAAGV was tested, and the antigen binding call was “no binding”.
In the case of VTTKSAGD, the antigen binding call is reported as “no binding”.
VRRGSAGS was tested, and the antigen binding call was “binds”.
For VRAGADGV, the antigen binding call was “no binding”.
For DKGEGAGV, the antigen binding call was “no binding”.
STAESDVA was tested, and the antigen binding call was “no binding”.
For YRRGGSGD, the antigen binding call was “binds”.
VRRAADSD was tested, and the antigen binding call was “no binding”.
For VRRGSASD, the antigen binding call was “binds”.
For VRRETVSD, the antigen binding call was “no binding”.
With SAGEGDVF the antigen binding call was “no binding”.
For FKGRGAAV, the antigen binding call was “binds”.
VKAGASAD was tested, and the antigen binding call was “no binding”.
In the case of VKGRGSAD, the antigen binding call is reported as “binds”.
DRGRGSAD was tested, and the antigen binding call was “binds”.
With FRGRASAD the antigen binding call was “binds”.
For VKEGGSAD, the antigen binding call was “no binding”.
With FTGRAAAV the antigen binding call was “no binding”.
In the case of DEGGTSAD, the antigen binding call is reported as “no binding”.
With FKGRGFVV the antigen binding call was “no binding”.
